PostGolgi yeast – growth inhibition of a yeast mutant, post-Golgi transport screen; post-Golgi transport phenotypic cell assay; 98,000 compounds, 0.9% hits; inhibition, % at 10 µM;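 also: yeast cells grown in 1536-well plates; yeast grown about 18 h at 30C before absorbance read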
PostGolgi ctrl – yeast control strain growth, post-Golgi counter-screen; efflux-deficient yeast background strain, growth absorbance A615, 16 h; inhibition, % at 10 µM; 98,000 compounds, 5% hits
CYP2C9 inh – blocks human cytochrome P450 2C9; 96,000 compounds, 20% hits; CYP2C9 Supersomes, luciferin-H conversion, luminescence; P11712; inhibition, % at 5 µM;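 active = blocking of liver enzyme CYP2C9 beyond about 50% at 5 µM, limit read from the data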
CYP2C19 act – increases human CYP2C19 enzyme activity; P33261; recombinant CYP2C19, luciferin-H EGE luminescence; stronger effect = higher value; 0 = fully inhibited enzyme, 1 = untreated enzyme; activation factor at 5 µM; 96,000 tested, under 10 active; AID 1025;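 active = activation factor of at least 2 at 5 µM in the primary screen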;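 also: 0 = wells with 2.5 mM tranylcypromine and 1 = vehicle-only wells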
Target sequence (P33261 whole entry, looked up): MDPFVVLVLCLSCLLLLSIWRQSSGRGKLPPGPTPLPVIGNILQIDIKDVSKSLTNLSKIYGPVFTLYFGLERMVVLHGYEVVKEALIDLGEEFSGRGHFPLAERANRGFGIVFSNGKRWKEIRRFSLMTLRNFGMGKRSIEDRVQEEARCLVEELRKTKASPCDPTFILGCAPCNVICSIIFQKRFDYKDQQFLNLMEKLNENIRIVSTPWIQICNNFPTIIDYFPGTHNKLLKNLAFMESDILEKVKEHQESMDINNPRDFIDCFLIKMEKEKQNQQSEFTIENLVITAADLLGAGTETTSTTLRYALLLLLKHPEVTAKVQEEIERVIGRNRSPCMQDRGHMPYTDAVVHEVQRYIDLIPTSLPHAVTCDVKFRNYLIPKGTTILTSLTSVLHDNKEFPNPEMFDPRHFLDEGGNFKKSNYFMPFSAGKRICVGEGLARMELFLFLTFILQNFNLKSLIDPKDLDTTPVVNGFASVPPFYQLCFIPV
CYP2C9 activ – activators of human CYP2C9 | recombinant CYP2C9, luciferin-H conversion, luminescence; stronger effect = higher value; factor 1 = untreated enzyme, 0 = blocked | activation factor at 5 µM | 96,000 compounds, 1.4% hits;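 active = activation factor of 2 or more for CYP2C9 at a 5 µM dose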;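 also: 0 = sulfaphenazole-blocked wells and 1 = vehicle-only wells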
CYP2C19 inhib – inhibitors of human CYP2C19; CYP2C19 Supersomes, luciferin-H EGE luminescence, 30 min; inhibition, % at 5 µM; 96,000 compounds, 21% hits;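 active = CYP2C19 inhibition above a set limit at 5 µM in the primary screen, cut at about 50% in these data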;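 also: plate controls were negative control wells for no effect and 2.5 mM tranylcypromine positive control for full effect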
Active calls of the source: *; . = no result given. Most compounds without a hit are left out; they make up all but 32% or so of the library. Rule as the data show it, unless noted: active = inhibition above about 30%; inactive = the rest.

SMILES	PostGolgi yeast	PostGolgi ctrl	CYP2C9 inh	CYP2C19 act	CYP2C9 activ	CYP2C19 inhib
Cc1cc(C)cc(-n2nnc(C(=O)NCc3ccccc3Cl)c2N)c1	-2	-5	-176	0.9	2.8*	8
COc1cc2c(cc1OC)CN(C(=O)C1(c3ccccc3)CC1)CC2	1	21	54*	0.6	0.5	37
O=c1c2ccccc2[nH]c(=S)n1Cc1cccnc1	.	.	32	0.2	0.7	82*
CCOC(=O)C(C(=O)Nc1nc2ccccc2s1)C1CCCCC1 (centres undefined)	18	27	92*	0.6	0.1	38
N#Cc1cc(-c2ccccc2)nnc1Oc1ccccc1Cl	-5	1	-7	1.2	1.1	-20
Cc1nn(C)cc1C(C(=O)NC1CCCCC1)N(C(=O)Cn1nnc2ccccc21)c1ccc(F)cc1 (centres undefined)	0	6	0	0.9	1	12
COCCn1nnnc1C(c1cccs1)N1CCN(c2ccccc2)CC1 (centres undefined)	4	27	51*	0.6	0.5	44
Fc1cccc(NCc2cn3ccccc3n2)c1	1	-3	32	0.2	0.7	78*
CCS(=O)(=O)N1CCN(C(=O)C(c2ccccc2)c2ccccc2)CC1	5	4	14	0.9	0.9	10
CC1(C(=O)O)Cc2ccccc2C(=O)O1 (centres undefined)	21	3	-3	1	1	0
CCCCc1nnc(NC(=O)C2CCCO2)s1 (centres undefined)	1	1	4	1	1	-3
O=C(NC(C(=O)N/N=C/c1ccccc1)c1n[nH]c(=O)c2ccccc12)c1ccccc1 (centres undefined)	1	16	52*	0.6	0.5	37
CCCn1c(SCC(=O)N2CCCc3ccccc32)nc2c1c(=O)n(C)c(=O)n2C	.	.	79*	0.7	0.2	31
CCCCOC1(c2ccccc2)NC(=S)NN=C1c1ccccc1 (centres undefined)	-3	11	95*	0.2	0.1	79*
Cc1cc(C)c2c(=O)n(-c3ccccc3)[nH]c2n1	.	.	-5	1	1.1	-3
O=C(Nc1nc(=O)c2ccccc2s1)c1ccccc1	5	25	-2	1.1	1	-8
Cn1c(-n2c(CCCN3C(=O)c4ccccc4C3=O)nc3ccccc3c2=O)nc2ccccc21	3	19	64*	0.5	0.4	46
CCOc1cc(C2Nc3cccc4cccc(c34)N2)ccc1O	1	6	38	0.3	0.6	69*
O=C(CCn1c(=O)[nH]c2ccccc2c1=O)N1CCN(c2cccc(C(F)(F)F)c2)CC1	4	0	36	0.3	0.6	67*
COC(=O)c1sccc1NC(=O)Nc1cccc(Cl)c1Cl	-3	34*	-2	1.1	1	-7
COC(=O)CCn1nnc(-c2ccc(C(C)C)cc2)n1	-10	10	-13	1	1.1	4
CCOC(=O)COn1c(SCC(=O)OCC)nc2ccccc2c1=O	16	5	19	0.5	0.8	53*
COc1ccc(-c2n[nH]c(=S)n2CC(C)C)cc1	3	-2	56*	0.2	0.4	78*
CCCSC1=C(C#N)C(c2ccccc2C)CC(=O)N1 (centres undefined)	0	11	39	0.4	0.6	57*
Cc1cc(C(=O)NCCCN2CCN(C3CCCCC3)CC2)n(-c2ccccc2)n1	-2	21	-6	1.1	1.1	-12
SMILES	PostGolgi yeast	PostGolgi ctrl	CYP2C9 inh	CYP2C19 act	CYP2C9 activ	CYP2C19 inhib
Cn1cnnc1SCC(=O)Nc1ccc(Br)cc1F	-14	5	-24	0.7	1.2	32
Cc1ccc(NC(=O)c2ccc(CSc3nccc(C)n3)cc2)cc1	1	-7	64*	0.7	0.4	32
CCOC(=O)c1cccc(NC(=O)CSc2nc(N)cc(N)n2)c1	-3	-7	78*	0.4	0.2	64*
CC(C)C(=O)Nc1cccc(C(=O)OCC(=O)c2ccc(Cl)cc2Cl)c1	0	6	-163	0.9	2.6*	8
COC(=O)c1ccc(C2C(C(C)=O)=C(O)C(=O)N2CCO)cc1 (centres undefined)	4	-1	3	1	1	0
CCOc1ccc2nc(NC(=O)CS(=O)(=O)c3ccccc3)sc2c1	-4	51*	23	0.8	0.8	24
Clc1ccc(/C=N/c2c(-c3ccc(Cl)cc3)nc3n2CCS3)cc1	7	7	0	1	1	0
CCOc1ccccc1NC(=S)Nc1ccccc1F	-13	25	8	0.6	0.9	42
Nc1nnnn1CC(=O)OCc1cccc(Br)c1	-4	5	-160	0.6	2.6*	36
CC(=O)Nc1cccc(C(=O)Nc2ccccc2C(=O)O)c1	6	-8	49	1.2	0.5	-17
CN(C)S(=O)(=O)c1ccc(C(=O)OCCCN=C2NS(=O)(=O)c3ccccc32)cc1	8	10	47	0.8	0.5	16
N#C/C(=C\c1ccc(O)c(O)c1)S(=O)(=O)c1ccccc1	-7	11	40	0.6	0.6	41
COc1cccc(NC(=O)CSc2nncn2N)c1	3	-8	-3	0.9	1	6
O=C1CSC(c2cn(-c3ccccc3)nc2-c2cccs2)N1Cc1ccccc1 (centres undefined)	2	25	2	1.1	1	-10
CCOC(=O)C1=C(C)OC(N)=C(C#N)C1C1CCCCC1 (centres undefined)	11	11	31	0.2	0.7	84*
CS(=O)(=O)Nc1ccc(C(=O)NCc2ccc3c(c2)OCO3)cc1	23	2	-4	1	1	-4
CCCCOC(=O)Nc1ccccc1C(N)=O	2	3	18	0.8	0.8	22
O=C(Nc1cccc2ncccc12)C12CC3CC(CC(C3)C1)C2	0	9	-24	1	1.2	-1
Cc1ccc(C(=O)CSc2nnc(-c3ccccc3N)n2C)cc1	-2	24	31	0.7	0.7	27
CCN(CC)S(=O)(=O)c1ccc(Cl)c(C(=O)Oc2cccnc2)c1	-4	16	7	0.7	0.9	33
O=C(NC1CC1)C1C2C3C4CC5C3C5C4C12 (centres undefined)	-1	14	-4	1	1	-2
O=C1C=C(O)CC(c2cccs2)C1 (centres undefined)	2	0	-29	1.1	1.3	-10
CC(=O)Nc1ccc(S(=O)(=O)N2CCC(c3nc4ccccc4[nH]3)CC2)cc1	1	-3	68*	0.5	0.3	48
COc1ccc(-n2sc3c(c2=S)-c2cc(OC)ccc2NC3(C)C)cc1	-15	15	82*	0.5	0.2	49
O=C1CN(C(=O)CN2CCOCC2)C(c2ccccc2)c2cc(Br)ccc2N1 (centres undefined)	-2	3	68*	0.4	0.3	65*

Screening data (PubChem BioAssay)
